Source: PubChem
Hits are enriched below; roughly 2.4% of the tested compounds scored in any of these assays.
FEN1 inhibitor: blocks human flap endonuclease 1 | P39748 | Recombinant FEN1 flap cleavage, fluorescence, 15 min | Potency, µM (series often up to 114 µM), actives largely listed as inhibitors | AID 588795 | actives 0.35% (n = 390,000); further: nearly all actives have a fitted effect of over 65% in size
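Read-out was taken twice, immediately and after 15 min, following addition of 50 nM substrate to 10 nM FEN1 that had sat with test compound for 15 min at room temperature. Curves came from a four-parameter Hill model.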
Pol iota inh: DNA polymerase iota (human) inhibition; Q9UNA4; Pol iota fluorescent replication assay, 10 min; AID 588590; Potency, µM (series often up to 115 µM), usual class: inhibitors; actives 1% (n = 390,000)
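Pol iota at 10 nM preincubated 15 min with compounds at room temperature; reaction started with fluorescent substrate, 50 nM final. Fluorescence read kinetically at 0 and 10 min; buffer-only wells as negative control.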
Pol eta inh-1: inhibitors of human DNA polymerase eta; Q9Y253; recombinant Pol eta, fluorescent DNA replication assay; Potency, µM (series often up to 114 µM), actives largely listed as inhibitors; actives 1.2% (n = 390,000)
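Pol eta at 10 nM preincubated with compounds 15 min at room temperature; reaction started with fluorescent substrate (50 nM final) and read kinetically at 0 and 10 min.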
POLB inh: blocks human DNA polymerase beta activity; AID 485314; actives 1.3% (n = 340,000); Potency, µM (highest dose often 114 µM), most hits filed as inhibitors; P06746; Pol beta primer extension/strand displacement, fluorescence kinetic
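Curves were derived by four-parameter Hill fits of normalized qHTS data. The kinetic fluorescent primer-extension read was taken at 0 and 10 min after 50 nM substrate, following a 15 min room-temperature preincubation of 10 nM enzyme with compounds.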
Pol kappa inh-1: DNA polymerase kappa (human) inhibition; Q9UBT6; purified Pol kappa, fluorescent DNA synthesis assay, 10 min; Potency, µM (series often up to 107 µM), hits mostly inhibitors; actives 0.53% (n = 400,000)
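10 nM Pol kappa was preincubated with compounds for 15 min at room temperature. Reaction started with 50 nM (final) substrate. Fluorescence read kinetically at 0 and 10 min.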
WRN inhibitor: WRN helicase (human) inhibition; Q14191; WRN helicase unwinding, fluorescent forked duplex, kinetic; Potency, µM (top dose mostly 114 µM), hits mostly inhibitors; actives 0.46% (n = 360,000); further: nearly all actives have a fitted effect of over 55% in size
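Fluorescence dequenching readout, ex 525 nm/em 598 nm, kinetic mode: forked duplex DNA (100 nM final) with adjacent fluorophore and quencher unwound by WRN (20 nM final) with 2 mM ATP. Compound preincubation 15 min, room temperature.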
GALK inh confirm: galactokinase (human) inhibition, confirmation; shares compounds with Pol eta inh-1; AID 2015; Potency, µM (doses to about 115 µM), most hits filed as inhibitors; actives 70% (n = 150); purified GALK, Kinase-Glo ATP depletion luminescence
Target sequence (P51570 whole entry, looked up): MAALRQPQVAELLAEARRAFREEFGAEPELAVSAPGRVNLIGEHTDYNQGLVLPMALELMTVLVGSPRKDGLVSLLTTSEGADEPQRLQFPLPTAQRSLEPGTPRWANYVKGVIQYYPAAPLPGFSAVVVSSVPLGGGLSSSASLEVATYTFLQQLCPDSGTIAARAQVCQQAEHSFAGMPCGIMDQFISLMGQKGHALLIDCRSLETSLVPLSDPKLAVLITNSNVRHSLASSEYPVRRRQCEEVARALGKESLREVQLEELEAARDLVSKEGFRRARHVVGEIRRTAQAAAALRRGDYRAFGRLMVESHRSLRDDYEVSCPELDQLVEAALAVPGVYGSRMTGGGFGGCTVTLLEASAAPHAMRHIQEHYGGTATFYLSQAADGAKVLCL
Redox cycling: generates H2O2 by redox cycling, flagging GALK artifacts; actives 40% (n = 150); shares compounds with Pol eta inh-1; Phenol red-HRP H2O2 redox cycling, absorbance 600 nm; Potency, µM (doses to about 115 µM), most hits filed as inhibitors
HEK293 tox: HEK-293 cytotoxicity, GALK inhibitor secondary. Potency, µM (top dose mostly 46.1 µM), hits mostly inhibitors. HEK-293 viability, ATP luminescence (CellTiter-Glo), 24/48 h. actives 10% (n = 170). shares compounds with Pol eta inh-1
Pol kappa inh-2: Pol kappa (human) inhibition, cherry-pick confirmation. shares compounds with Pol eta inh-1. Potency, µM, most hits filed as inhibitors. purified Pol-kappa, fluorescent strand-displacement substrate. actives 76% (n = 920)
Pol eta inh-2: Pol eta (human) inhibition, cherry-pick confirmation. shares compounds with Pol eta inh-1. Pol eta primer extension, TAMRA/BHQ fluorescence, 10 min. Potency, µM, hits mostly inhibitors. actives 64% (n = 2,600)
Numbers stand for hits; 0 = inactive; ? = inconclusive; - = not tested or not shown; [ ] = dose if it differs, or a comment. The call rests on the fitted dose curve; in most records, active means well fitted curve in the direction sought with a large enough effect; inconclusive means small, poorly fitted or top-dose-only effect, or another doubt; inactive means no such curve, though single readings can be large; an effect the other way counts as inactive or inconclusive.

SMILES	FEN1 inhibitor	Pol iota inh	Pol eta inh-1	POLB inh	Pol kappa inh-1	WRN inhibitor	Pol eta inh-2	others
CCN(CC)c1ccc(Nc2nc(N3CCOCC3)c3ccccc3n2)cc1	0	?	0	0	0	0	-
c1cc(CN2CCCNCCNCCCNCC2)ccc1CN1CCCNCCNCCCNCC1	-	-	-	-	0	-	-
COCCn1c(SC(C)C(=O)NCC2CCCO2)nc2sc3c(c2c1=O)CCC3 (stereo unspecified)	0	?	?	-	0	0	?
Cc1cc(/C=C(/C#N)c2nc3ccccc3[nH]2)c(C)n1-c1ccccc1C(=O)O	0	11µM	18µM	20µM	?	?	38	Pol kappa inh-2=17
CC(C)Oc1ccc(CNS(=O)(=O)c2ccc3c(c2)C(C)(C)C(=O)N3C)cc1	0	0	0	0	0	-	-
COc1ccc(C2=Nn3c(nnc3-c3ccccc3Cl)SC2)cc1OC1CCOC1 (stereo unspecified)	0	0	0	-	0	-	-	Pol kappa inh-2=8.4
Cc1ccc(NC(=O)/C(C#N)=C/c2ccc(C)o2)cc1	0	0	-	0	0	-	-
Cc1ccc(NC(=O)c2cc(S(=O)(=O)N3CCCC3)cn2C)cc1C	0	0	0	0	0	0	-
Cn1c(-n2cccc2)c(-c2c(-c3ccccc3)[nH]c3c2c(=O)[nH]c(=O)n3C)c(=O)[nH]c1=O	0	79µM	79µM	16µM	?	-	-	Pol kappa inh-2=?
COc1ccc(NC(=S)NC(NC(=O)c2ccccc2Cl)C(Cl)(Cl)Cl)c([N+](=O)[O-])c1 (stereo unspecified)	0	0	0	?	0	0	-
COc1ccccc1C(CNC(=O)c1ccc(NS(=O)(=O)c2ccc(C(C)=O)cc2)cc1)N1CCCC1 (stereo unspecified)	0	31.6µM	15.8µM	-	?	0[11.6 µM]	?
O=S(=O)(c1ccc(F)cc1)N1CCN(c2nc(-c3cccs3)nc3ccccc23)CC1	0	?	-	-	0	-	-
CC(=O)c1ccc(S(=O)(=O)Nc2ccc(C(=O)NCC(c3ccco3)N3CCCC3)cc2)cc1 (stereo unspecified)	-	-	20µM	-	-	0[11.6 µM]	?	Pol kappa inh-2=?
N[C@H](C(=O)O)C1C(C(=O)O)C1C(=O)O (stereo partly specified)	-	-	-	-	0[19.4 µM]	-	-
CCCCC[C@H](O)/C=C/C=C\C/C=C\C/C=C\CCCC(=O)O	-	-	-	-	0[19.4 µM]	-	-
O=C(COC(=O)C1CCCC1)Nc1ncc(Cl)cc1Cl	0	?	16µM	-	?	0	?
COC(=O)[C@@H]1OC(c2ccccc2)O[C@H]1C(=O)OC	-	-	-	-	0	-	-
C=C(NNC(C)=O)c1ccc(O)cc1	0	0	-	-	0	-	-
O=C1ON=C(c2ccccc2)/C1=C/c1ccc(O)c(O)c1	?	?	22.4µM	0	0	?	60.1	GALK inh confirm=?;Redox cycling=0;HEK293 tox=0
Cc1ccccc1N/N=C/c1sc(=O)n(Cc2cccc(C(=O)O)c2)c1Cl	0	?	?	?	0	?	?
CC1=C2C(CCS2(=O)=O)CC2(C1)C(=O)OC(C)(C)OC2=O (stereo unspecified)	0	?	79.4µM	?	?	0	?
Cc1ccc(NC(=O)CCNS(=O)(=O)c2ccc3c(c2)oc(=O)n3C)cc1	0	20µM	50.1µM	0	89.1µM	?	?
COc1ccc(CN(Cc2ccccc2)C(=O)c2ccncc2)cc1COc1ccc(NC(C)=O)cc1	0	0	-	-	0	-	-
COCCCn1c(Cc2csc(Nc3cccc(Cl)c3)n2)nnc1SCC(=O)OC	0	22µM	20µM	25µM	40µM	0[11.6 µM]	38	Pol kappa inh-2=17
C#Cc1ccc([C@@H]2C=C(C(=O)O)O[C@H](OCC)[C@H]2CCCO)cc1	0	?	7.94µM	-	50.1µM	0	30.1	Pol kappa inh-2=4.74
SMILES	FEN1 inhibitor	Pol iota inh	Pol eta inh-1	POLB inh	Pol kappa inh-1	WRN inhibitor	Pol eta inh-2	others
CC(=O)C[n+]1cccc2cc(Cl)ccc21	0	0	-	-	0	-	-
c1csc(CNc2nc(-c3ccc4c(c3)OCO4)nc3ccccc23)c1	-	-	-	-	0	-	-
CCOC(=O)c1c(NC(=O)CSc2cn(CCNC(=O)c3ccc(OC)c(OC)c3)c3ccccc23)sc2c1CCCC2	0	0	0	0	0	-	-
COc1ccc(C2=Nn3c(nnc3-c3ccccc3Cl)SC2)cc1OC1CCCC1	0	0	0	-	?	-	-	Pol kappa inh-2=17
O=C(O)CNC(=O)CC1S/C(=N/N=C2/NC(=O)CS2)NC1=O (stereo unspecified)	0	?	44.7µM	0	0	0	-	Pol kappa inh-2=?
CCN1C(=O)/C(=C\c2ccc(-c3ccc([N+](=O)[O-])cc3OC)o2)SC1=Nc1cccc(C(=O)O)c1	?	?	28.2µM	?	0	0[11.6 µM]	75.7
Cc1cc2c(SCC(=O)Nc3cccc(O)c3)ncnc2s1	44.7µM	?	22.4µM	-	89.1µM	?	75.7	Pol kappa inh-2=21.2
COc1c(OC2OC(C(=O)O)C(O)C(O)C2O)cc(O)c2c(=O)cc(-c3ccccc3)oc12 (stereo unspecified)	?	0	0	0	0	0	-
Cc1ccoc1C(=O)NCc1occc1C(=O)O	0	?	6.31µM	0	?	0	30.1
Cc1occc1C(=O)NCCc1ccc(Cl)cc1	0	0	0	0	0	0	-
COc1cc2c3cc1Oc1c(OC)c(OC)cc4c1[C@@H](Cc1ccc(OC(=O)c5ccc([N+](=O)[O-])cc5)c(c1)Oc1ccc(cc1)C[C@@H]3N(C)CC2)N(C)CC4	-	-	-	-	0	-	-
O=C(O)COc1ccccc1/C=C1\SC(=S)N(/N=C/c2ccccc2O)C1=O	0	?	22.4µM	0	0	?	47.8	Pol kappa inh-2=75.2
